Reference: the supplement of paper PMC10981050
“And” between values parts separate entries of the source, which are not always exact repeats. Equal values may be shown once. Where a name gives a salt, the structure may show the parent alone.

Columns and labels:
Experiment in all cases: cell viability relative to vehicle control; higher = less cytotoxic
Conditions in all cases: 10 µM
[1] = test system: K562
Summary of the method: (§1)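 After removal of identity-inconsistent compounds, the Selleck bioactive, kinase and epigenetic probe libraries were screened on CRISPR-edited mutant clones and isogenic wild-type clones of four leukaemia lines. Plates were 384-well, each well holding 2000 cells in 50 µL medium and receiving a single 10 µM acoustically dispensed dose. CellTiter-Glo luminescence was read 48 h later, after the supernatant was taken off. Genedata Screener was used to express viability as percent of the on-plate vehicle control.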

[2] = test system: MARIMO
Summary of the method: as §1

[3] = test system: MOLM14
Summary of the method: as §1

[4] = test system: OCI-AML2
Summary of the method: as §1

Row | SMILES | cell viability ([1]; SRSF2 genotype: SRSF2 P95H/wt) | cell viability ([1]; SRSF2 genotype: SRSF2 wt/wt) | cell viability ([2]; SRSF2 genotype: SRSF2 P95H/wt) | cell viability ([2]; SRSF2 genotype: SRSF2 wt/wt) | cell viability ([3]; SRSF2 genotype: SRSF2 P95H/wt) | cell viability ([3]; SRSF2 genotype: SRSF2 wt/wt) | cell viability ([4]; SRSF2 genotype: P95H/wt) | cell viability ([4]; SRSF2 genotype: wt/wt)
1 | C[C@@H]1C[C@H]2[C@@H]3CCC4=CC(=O)C=C[C@]4(C)[C@@]3(F)[C@@H](O)C[C@]2(C)[C@@]1(O)C(=O)CO [Dexamethasone] | 99.7% and 95.1% | 92.8% | 106% | 99.8% | 95.4% | 90.6% | 98.2% | 103%
2 | Nc1nc2n[nH]nc2c(=O)[nH]1 [Azaguanine-8] | 85.3% and 81.8% | 82.5% | 76.2% | 68.1% | 82.7% | 86.6% | 70.9% | 54.6%
3 | C[C@]12CCC(=O)C=C1[C@@H]1C[C@@H]1[C@H]1[C@@H]3[C@@H]4C[C@@H]4[C@@]4(CCC(=O)O4)[C@@]3(C)CC[C@@H]12 [Drospirenone] | 83.3% and 90.5% | 83.3% | 82% | 91.8% | 83.8% | 89.2% | 101% | 92.7%
4 | CC(=O)N[C@@H](CS)C(=O)O [Acetylcysteine] | 101% and 97.9% | 95.6% | 97.5% | 92.6% | 97% | 97.5% | 102% | 98%
5 | O=c1c(-c2ccc(O)cc2)coc2cc(O[C@@H]3O[C@H](CO)[C@@H](O)[C@H](O)[C@H]3O)cc(O)c12 [Genistin (Genistoside)] | 95.5% and 108% | 94.7% | 94.6% | 98% | 89% | 99.7% | 92.1% | 93.4%
6 | C#Cc1cccc(Nc2ncnc3cc(OC)c(OCCCCCCC(=O)NO)cc23)c1 | 1.25% and 12.2% | 3.12% | 9.16% | 8.09% | 1.03% | 0.53% | 1.68% | 2.66%
7 | COc1ccc(-n2nc(C(N)=O)c3c2C(=O)N(c2ccc(N4CCCCC4=O)cc2)CC3)cc1 [Apixaban] | 99.3% and 102% | 103% | 97.9% | 112% | 107% | 105% | 98% | 96.7%
8 | CNC(=O)c1cnn(-c2nc(N)c3ncn([C@@H]4O[C@H](CO)[C@@H](O)[C@H]4O)c3n2)c1 [Regadenoson] | 106% and 105% | 104% | 102% | 103% | 103% | 103% | 104% | 119%
9 | CCN(CC)CCOC(=O)C(c1ccccc1)c1ccccc1 [Adiphenine HCl] | 97.9% and 89.7% | 85.9% | 85.1% | 96.3% | 89% | 94.3% | 92.4% | 81.1%
10 | C=C(C)[C@@H]1CC[C@]2(C)CC[C@]3(C)[C@H](CC[C@@H]4[C@@]5(C)CC[C@H](O)C(C)(C)[C@@H]5CC[C@]43C)[C@@H]12 [Lupeol] | 106% | 113% | 109% | 108% | 105% | 109% | 108% | 108%
11 | O=C(/C=C/c1ccc(CN(CCO)CCc2c[nH]c3ccccc23)cc1)NO [LAQ824 (Dacinostat)] | 1.15% and 10.3% | 2.76% | 5.99% | 11.9% | 0.84% | 0.58% | 1.63% | 2.36%
12 | CCCCCCOc1cc(C)c(O)c(C)c1C [HTHQ(1-O-Hexyl-2,3,5-trimethylhydroquinone)] | 93.5% and 93.8% | 106% | 89.1% | 96% | 91.1% | 102% | 98.7% | 107%
13 | Nc1nc(=O)[nH]cc1F [Flucytosine (Ancobon)] | 102% and 98.9% | 102% | 103% | 105% | 95.9% | 102% | 105% | 109%
14 | CCN(CC)C(=S)SSC(=S)N(CC)CC [Disulfiram (Antabuse)] | 42.7% and 53.4% | 53.3% | 14% | 14.4% | 27.1% | 32.5% | 14% | 20.8%
15 | CCCCCC1C(=O)CCC1CC(=O)OCCC (stereo not given) [Prohydrojasmon] | 100% and 102% | 109% | 98.6% | 98.6% | 95.8% | 106% | 110% | 118%
16 | OCc1c[nH]c2ccccc12 [Indole-3-carbinol] | 102% and 107% | 99.8% | 105% | 113% | 95.1% | 104% | 105% | 106%
17 | O=C(O)CCC(=O)O [Succinic acid] | 90.3% and 88.2% | 88% | 83.8% | 96.1% | 93.1% | 93.6% | 85.1% | 97.5%
18 | Cc1cccc(-c2[nH]c(C(C)(C)C)nc2-c2ccc3c(c2)OCO3)n1 | 63.9% and 60.2% | 47.6% | 61.4% | 63.3% | 84.9% | 83.8% | 52.6% | 50%
19 | CCOC(=O)C1=C(COCCN)NC(C)=C(C(=O)OC)C1c1ccccc1Cl (stereo not given) [Amlodipine besylate (Norvasc)] | 79.6% and 95.8% | 84.3% | 76.8% | 78.3% | 54.7% | 59.5% | 36.2% | 44.2%
20 | CC(=O)c1ccc(C)cc1O [2'-Hydroxy-4'-methylacetophenone] | 97.1% and 95% | 104% | 95.6% | 103% | 102% | 102% | 94.5% | 107%
